Assay outcomes: PubChem BioAssay, National Center for Advancing Translational Sciences (NCATS)
Shown are actives, neighbours in structure and some others; about 19% of the full set was active somewhere.
HT1080 IDH1KD tx = toxicity to HT-1080 IDH1 knockdown cells (counter line); HT-1080 IDH1 knockdown viability, ATP luminescence, 48 h; Potency, µM (doses to about 46.1 µM), for inactives: top-dose activity, negative = toxicity, usual class: cytotoxic; 2% of 360,000 active;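 also: potency is read from the fitted curve at half-maximal effect; 0% = DMSO wells and -100% = cell-free medium wells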
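Luminescent ATP read-out (CellTiter-Glo, 10 min at room temperature) after 48 h compound exposure at 37 °C gave viability of IDH1-knockdown HT-1080 cells. Activity was normalised to DMSO and cell-free wells, then fitted as concentration-response curves.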
ELG1 repair inh = blocks ELG1-dependent DNA repair in HEK293T cells. 2.3% of 330,000 active. HEK293T ELG1-luciferase reporter, luminescence, 16 h; DNA damage induced by 5-fluorouridine. Potency, µM (doses to about 46.1 µM), without a hit: at the highest dose activity change, negative = inhibition, most hits filed as inhibitors. AID 504467; also: potency is read from the fitted curve at half-maximal effect; nearly all actives have a fitted effect of over 55% in size
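Quantitative HTS, concentration-response format. 2,000 cells/well co-treated with 5-fluorouridine and compound, 16 hr in 5% CO2 at 37 °C; ONE-Glo luminescence read after 30 min.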
TDP1 cell CPT = growth inhibition of DT40 Tdp1-/-;hTDP1 cells with camptothecin (screen for TDP1 inhibitors); chicken DT40 Tdp1-/-;hTDP1 cells + 20 nM CPT, ATP luminescence, 48 h; Potency, µM (doses to about 46.2 µM), inactives show top-dose activity change, negative = growth inhibition, usual class: inhibitors; 12% of 420,000 active; also: potency is read from the fitted curve at half-maximal effect; nearly all actives have a fitted effect of over 55% in size
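Chicken DT40 Tdp1-/- cells complemented with human TDP1, 400 cells/well, exposed to compounds plus 20 nM camptothecin for at least 48 h at 37 C; viability read as ATP content by CellTiter-Glo luminescence.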
IL-1B inflam inh = inflammasome signaling inhibition, IL-1 beta readout; THP-1 LPS/ATP IL-1B secretion, AlphaLISA, 16 h; active compounds read low; activity change, % at 57.5 µM; 4.7% of 360,000 active; AID 743279; in the data active = activity change below about -50%; inconclusive = mostly about -30% to -49%
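THP-1 cells pretreated 1 hr with compounds (up to 57.5 uM final), then stimulated with LPS (250 ng/mL final) plus ATP (1.25 mM final); secreted IL-1B measured by AlphaLISA after 16 hr, decreased signal indicating inhibition.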
HT1080-NT tox = kills 2HG-producing HT-1080-NT fibrosarcoma cells. HT-1080-NT fibrosarcoma viability, CellTiter-Glo ATP luminescence, 48 h. Potency, µM (titrated, usually from 46.1 µM), inactives show at the top dose activity, negative = less viability, most hits filed as cytotoxic. 1.6% of 360,000 active;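 also: NT is the 2HG producing partner of a matched IDH1 knockdown line; potency is read from the fitted curve at half-maximal effect; 0% = DMSO-treated cells and -100% = media-only wells without cells; nearly all actives have a fitted effect of over 55% in size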
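Toxicity toward the 2HG-producing NT line was scored as %Activity, normalised to DMSO and no-cell wells, from CellTiter-Glo luminescence after 48 hours' treatment.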
TDP1 cell noCPT = qHTS for Inhibitors of human tyrosyl-DNA phosphodiesterase 1 (TDP1): qHTS in cells in absence of CPT. AID 686978, 2013. Potency, µM (series often up to 46.2 µM), for the others: at the top dose activity change, negative = growth inhibition, actives largely listed as inhibitors. DT40 Tdp1-/- hTDP1 cells, no CPT, ATP luminescence, 48 h. 15% of 420,000 active; also: potency is read from the fitted curve at half-maximal effect; nearly all actives have a fitted effect of over 55% in size
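Readout: luminescence from CellTiter-Glo after 30 min in the dark at RT. Cells: DT40 Tdp1-/- with stable hTDP1, 400/well. Exposure: compounds alone, ≥48 hr, 37 °C.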
* = called active by the depositor; ? = inconclusive; . = no result shown. Unless noted, calls follow the shape of the dose curve; as a rule, active = well fitted curve in the direction sought with a large enough effect; inconclusive = small, poorly fitted or top-dose-only effect, or another doubt; inactive = no such curve, though single readings can be large; an effect the other way counts as inactive or inconclusive. Unless noted, % is scaled to controls: 0 for no effect and ±100 for the full control effect.

SMILES	HT1080 IDH1KD tx	ELG1 repair inh	TDP1 cell CPT	IL-1B inflam inh	HT1080-NT tox	TDP1 cell noCPT
CC12CCC3C(=CCc4cc(O)ccc43)C1CCC2=O (configuration not stated)	.	.	?	.	.	-34%
O=C(c1ccco1)N1CCC2(CC1)CN(Cc1ccncc1)C2	.	.	4%	.	.	-2%
C/C(=N\N1CCCCCC1)c1c(O)n(-c2ccc(Cl)cc2)c(=O)[nH]c1=O	16%	16%	?	15	?	21µM*
CN1CC[C@@]2(C)c3cc(O)ccc3N(C)[C@@H]12	?	.	5.8µM*	-26	23µM*	7.3µM*
CCC(=O)C1=C(c2cccc([N+](=O)[O-])c2)N(C(=O)CC)n2c(nnc2C2CCCCC2)S1	.	.	3.3µM*	.	.	4.1µM*
Cc1nc(C)c(C(=O)NN=Cc2ccc(N(CCCl)CCCl)cc2)s1	-23%	.	?	0	-11%	12µM*
O=C(c1cc(C(=O)NCc2ccc(Cl)cc2)c(=O)n(Cc2ccc(Cl)cc2)c1)c1cc(F)ccc1O	-19%	?	?	-18	-16%	?
COc1ccc(/C=C/C(=O)Nc2ccc(C)cc2)cc1	.	.	-24%	.	.	?
O=c1[nH]c2ccccc2n1C1CCN(C(c2ccccc2OC(F)(F)F)c2nnnn2Cc2ccccc2)CC1 (configuration not stated)	?	.	10µM*	-16	26µM*	10µM*
O=C(CNC(=O)c1ccc(Br)cc1)NCC(=O)OCC(=O)c1ccc([N+](=O)[O-])cc1	0%	8%	?	15	3%	-14%
C[C@H]1CCC/C=C/C2C[C@H](O)CC2[C@H](O)/C=C/C(=O)O1 (some centres not stated)	0.029µM*	?	0.23µM*	-64*	0.037µM*	0.18µM*
Cc1ccc(Cl)cc1NC(=O)N(Cc1ccc2c(c1)OCO2)C1CCN(Cc2ccccc2)CC1	.	.	?	.	.	13µM*
COc1ccc(C(=O)C2CCCN(Cc3ccc(C)s3)C2)c(OC)c1 (configuration not stated)	-17%	-17%	?	6	-23%	21µM*
CN(C(=O)Cc1ccc(Cl)c(Cl)c1)C(CN1CCCC1)c1cccc(N=C=S)c1 (configuration not stated)	.	.	5.2µM*	.	.	3.3µM*
O=C1C(=O)c2cccc3cccc1c23	6%	-6%	0.58µM*	5	0%	0.65µM*
C[C@]1(O)CC[C@H]2[C@@H]3CCC4=CC(=O)CC[C@]4(C)[C@@]3(F)[C@@H](O)C[C@@]21C	-7%	.	2%	17	12%	-18%
Cc1ccc2c(C)cccc2c1	19%	.	-7%	11	-3%	-4%
COc1ccc(-n2c(-c3ccco3)nc3ccccc3c2=O)cc1	-5%	-9%	?	0	-10%	23µM*
COc1ccc2c(C(=O)c3ccc(Cl)cc3)c(C)n(CC(=O)O)c2c1	.	.	-4%	.	.	-19%
c1ccc(CCNCc2cccs2)cc1	-9%	3%	-15%	0	-14%	-3%
CN1CSC(=S)N(C)C1	-5%	.	6.5µM*	-95*	-4%	4.6µM*
Cn1c(=O)c2c(nc(-c3ccc(N(CCCl)CCCl)cc3)n2C)n(C)c1=O	-15%	.	15µM*	?	-11%	26µM*
O=C(CSc1nc2ccccc2c(=O)n1-c1ccc(Cl)c(Cl)c1)Nc1ccc2c(c1)CCC2	7%	.	?	8	9%	?
Cc1cc(C)n(-c2nc3nonc3nc2Nc2cccc(C)c2C)n1	0%	-6%	?	10	3%	?
Cc1ccc(CNCCc2ccccc2F)cc1	11%	17%	-13%	-72*	3%	-21%
SMILES	HT1080 IDH1KD tx	ELG1 repair inh	TDP1 cell CPT	IL-1B inflam inh	HT1080-NT tox	TDP1 cell noCPT
CC(C)NCC(O)c1ccc(C2CCCC2)cc1 (configuration not stated)	-22%	-21%	16µM*	?	?	16µM*
C=CCn1c(O)c(C(C)=NCCC(c2ccccc2)c2ccccc2)c(=O)[nH]c1=O	4%	7.3µM*	21µM*	10	-3%	16µM*
Cn1c(=O)c2cc(S(=O)(=O)Nc3ccc4c(c3)OCO4)ccc2n(C)c1=O	?	?	2.1µM*	-25	?	7.1µM*
Cc1ccc(-n2c(O)c(C=Nc3ccc(Br)cn3)c(=O)[nH]c2=O)cc1	22%	10%	8%	12	?	-4%
CCC1=Nc2cc(C(=O)N3CCC4(CC3)OCCO4)ccc2Sc2ccccc21	-3%	9%	?	4	-6%	?
COC(=O)C1=C(c2ccc(F)cc2F)C[C@@H]2CC[C@H]1N2C(=O)NC(C)C	1%	?	0%	0	5%	-21%
Cc1ccccc1N1CCN(C2CCCN(C(=O)COc3ccccc3)C2)CC1 (configuration not stated)	1%	-21%	26µM*	20	-14%	21µM*
Cc1ccc(Cn2nc(C)c(NC(=O)c3cc(-c4ccc(F)cc4)on3)c2C)cc1	.	.	10µM*	.	.	7.3µM*
Cc1ccc(NC(=O)N(Cc2ccc3c(c2)OCO3)C2CCN(Cc3ccccc3)CC2)cc1Cl	.	.	4.6µM*	.	.	15µM*
CC[n+]1c(SC)ccc2cc(OC)ccc21	0%	19%	?	6	-1%	16µM*
O=C1CC(N2CCC(n3c(=O)[nH]c4ccccc43)CC2)C(=O)N1c1ccc(F)cc1 (configuration not stated)	10%	7%	-13%	-15	9%	-29%
CC(C)(C)C(=O)O[C@H]1CC[C@@]2(C)C(=CC(=O)C3C2CC[C@]2(C)C(=O)[C@@H](F)CC32)C1 (some centres not stated)	-2%	?	?	-77*	0%	?
CCCC1=Nc2cc(C(=O)NCCc3ccc(OCC)cc3)ccc2Sc2ccccc21	.	.	?	.	.	21µM*
COc1ccccc1OC(=O)Oc1ccccc1OC	13%	.	-8%	-1	6%	?
